We go through seven compounds from PubChem BioAssay (NCATS).

The target of test [1] is Lysosomal acid glucosylceramidase (Homo sapiens) (UniProt P04062). The experiment in a line: Glucocerebrosidase-p2 (AID 348; in the data active = potency below about 10 µM; note: potency is the fitted concentration of half-maximal effect). The conditions noted are these: purified GBA, blue fluorogenic substrate, 40 min. An outline of the steps: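 Normal human glucocerebrosidase (0.2 nM) with blue fluorogenic substrate (80 uM final) in citrate/phosphate pH 5.9 with 10mM sodium taurocholate, 0.01% tween-20; 40 min RT, NaOH/glycine stop; fluorescence Ex 365/Em 440; AC50 from a titration from 0.6 nM upwards.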

A short description of test [2]: AP1 Signaling Pathway (AID 357).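 Note: ME-180 reporter cells stimulated with EGF at its EC50 level; % is set by controls: 0 for no effect and ±100 for the full control effect.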 The conditions noted are these: ME-180 AP-1-bla reporter, EGF-induced, beta-lactamase ratio, 5 h; at 7.69 µM (top of the series) unless noted. The gist of the method:
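A ratiometric CCF4 readout (405 nm excitation; 460 and 530 nm emission) quantified AP-1-driven beta-lactamase in ME-180 cells after 5 h with compound and EC50 EGF; AC50 values were derived for activators and inhibitors.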

Test [3] is described as follows: NFAT Signaling Pathway (AID 444).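 Note: carbachol stimulus at about its EC50 of 1 µM final; % is set by controls: 0 for no effect and ±100 for the full control effect.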 The conditions noted are these: Jurkat NFAT-bla M1, carbachol, beta-lactamase ratio, 5 h; at 7.69 µM (top of the series) unless noted. An outline of the steps: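 Read-out: CCF4 FRET ratio (460 nm/530 nm) after 1 h RT dye loading, used for %activity and AC50 from titration series. Cells: Jurkat NFAT-β-lactamase/M1 line, treated with compound plus 1 uM carbachol for 5 h, 37 °C.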

Test [4] addresses Glucocorticoid receptor (Homo sapiens) (UniProt P04150). The experiment in a line: GR-EFC Redistribution (AID 451; calls by dose curve; note: potency is the fitted concentration of half-maximal effect). The note with it: CHO-K1 GR-EFC translocation, beta-gal luminescence, 2 h. The gist of the method: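 Translocation of GR-ED fusion to nuclear EA restores b-gal, read by luminescence after 1 h room-temperature detection. Engineered CHO-K1 biosensor cells, 1,000/well, exposed 2 h at 37 C to titrations up to 46 uM final.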

Test [5] addresses Mitogen-activated protein kinase 10 (Mus musculus) (UniProt Q61831). Description: JNK3 AlphaScreen Assay (AID 530).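 Note: kinase came from lysate of stimulated human HepG2 cells; signal reports phosphorylation of biotinylated GST-cJun 1-79 at Ser73 with 10 µM ATP; % is set by controls: 0 for no effect and ±100 for the full control effect.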 The conditions noted are these: JNK3 lysate, c-Jun phosphorylation; series mostly up to 57.1 µM. An outline of the steps: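 Kinase buffer: 20 mM Tris-HCl pH 7.6, 10 mM MgCl2, 1 mM DTT, 0.1 mM Na3VO4, 0.01% Tween-20; ATP 10 uM. Substrate biotin-GST-cJun(1-79), enzyme from activated HepG2 lysates. Detection by Ser73 phospho-antibody AlphaScreen.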

The target in test [6] is 3',5'-cyclic-AMP phosphodiesterase 4B (Homo sapiens) (UniProt Q07343). Description: qHTS Assay for Inhibitors of PDE-IV (AID 607; active = well fitted activation curve with a large enough effect in the main read-out, with a control signal flat, not every such curve was filed as active; note: % of control where 0% means no effect). The note with it: HEK293 ACTOne CNG channel cells, membrane potential fluorescence; series mostly up to 22.9 µM. The gist of the method: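 Live HEK293 cells with a modified cyclic nucleotide-gated (CNG) channel report intracellular cAMP via membrane-potential dye fluorescence (ex 535/em 590 nm). Endogenous PDE-IV was targeted. Compounds were tested at up to 22.9 uM final; RO 20-1724 100 uM served as control.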

Test [7] is described as follows: Primary qHTS for small molecule stabilizers of the endoplasmic reticulum resident proteome: Secreted ER Calcium Modulated Protein (SERCaMP) assay (AID 1508630; active = well fitted curve in the direction sought with a large enough effect; an effect the other way counts as inactive or inconclusive; note: % is set by controls: 0 for no effect and ±100 for the full control effect). The note with it: SH-SY5Y GLuc-SERCaMP (Gaussia luciferase released on ER calcium loss) secretion, thapsigargin, luminescence; series mostly up to 38.4 µM. An outline of the steps:
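The SH-SY5Y reporter protocol was run at 3 concentrations up to 38.3 uM (primary) or 11 concentrations (follow-up): 16 h compound, 100 nM thapsigargin for 4 h, then extracellular luciferase luminescence.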

A short description of test [8]: Stat Signaling Pathway (AID 446). The conditions noted are these: ME-180 (cervical carcinoma) SIE beta-lactamase reporter, IL-6 stimulated, 5 h; at 7.69 µM (top of the series) unless noted. An outline of the steps:
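Overnight-plated ME-180 cells bearing a STAT Inducible Element beta-lactamase reporter; 5 h co-exposure to compound and 40 pM IL-6; values normalized to 300 pM IL-6 and 125 nM JAK inhibitor controls.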

The target of test [9] is Cytochrome P450 3A4 (Homo sapiens) (UniProt P08684). The experiment in a line: qHTS Assay for Inhibitors and Substrates of Cytochrome P450 3A4 (AID 884; active = well fitted curve in the direction sought with a large enough effect; an effect the other way counts as inactive or inconclusive; note: potency is the fitted concentration of half-maximal effect; nearly all actives have a fitted effect of over 50% in size). The conditions noted are these: recombinant CYP3A4, Luciferin-PPXE luminescence; series mostly up to 57.1 µM. The gist of the method:
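Luminescent readout of luciferin produced by CYP3A4 (20 nM) dealkylation of Luciferin-PPXE, 25 uM (its KM). NADPH-driven reaction ran 60 min at RT after 10 min compound preincubation; data scaled to 57 uM ketoconazole as 100% inhibition.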

Test [10] has the same target. The experiment in a line: qHTS Assay for Activators of Cytochrome P450 3A4 (AID 885; active = well fitted curve in the direction sought with a large enough effect; an effect the other way counts as inactive or inconclusive; note: nearly all actives have a fitted effect of over 65% in size). The conditions noted are these: recombinant CYP3A4, Luciferin-PPXE luminescence, 60 min; series mostly up to 57.1 µM. An outline of the steps:
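Using 20nM recombinant human CYP3A4 in potassium phosphate (200mM), substrate Luciferin-PPXE at 25uM, luminescent luciferin detection followed a 60-min RT NADPH reaction; data scaled to 57 uM ketoconazole.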

In test [11] the target is Cytochrome P450 2D6 (Homo sapiens) (UniProt P10635). The experiment in a line: qHTS Assay for Inhibitors and Substrates of Cytochrome P450 2D6 (AID 891; active = well fitted curve in the direction sought with a large enough effect; an effect the other way counts as inactive or inconclusive; note: potency is the fitted concentration of half-maximal effect; nearly all actives have a fitted effect of over 60% in size). The note with it: recombinant CYP2D6, luciferin-ME EGE luminescence; series mostly up to 57.1 µM. The gist of the method:
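Luminescent read-out of luciferin formed by 5 nM human CYP2D6 demethylating 30 uM Luciferin-ME EGE (Km level) over 60 min at room temperature after NADPH regeneration addition. Data normalized to full inhibition by 1.43 uM quinidine.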

Test [12] deals with Glucocorticoid receptor (Homo sapiens) (UniProt P04150). Description: GR-GFP Redistribution (AID 450;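 active = compounds whose dose series gives a full or clear partial fitted curve of increased nuclear translocation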; note: potency is the fitted concentration of half-maximal effect). The note with it: U2OS GR-GFP nuclear translocation, laser cytometry, 2 h.
Test [13] is described as follows: Confirmation and Secondary Assay for Modulators of Hemoglobin Beta Chain Splicing at IVS2 654 locus (AID 910; active = well fitted curve in the direction sought with a large enough effect; an effect the other way counts as inactive or inconclusive;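 note: HeLa cells stably carrying EGFP split by mutant beta-globin IVS2-654 intron; per-well total GFP intensity by laser scanning cytometry after 2-day treatment; % of control where 0% means no effect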). The note with it: HeLa EGFP-654 splicing reporter, GFP fluorescence, 48 h; series mostly up to 38.3 µM. The gist of the method: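 Readout: per-well total peak green fluorescence (488 nm ex, 500–520 nm em) from objects 5–250 µm, reflecting correct splicing of an EGFP-654 reporter. Compounds were applied for 2 days at 37 °C to overnight-plated HeLa EGFP-654 cells; controls were DMSO and 500 nM IVS2-654 PNA.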

Test [14] can be described thus: Confirmation and Secondary Assay for Modulators of Hemoglobin Beta Chain Splicing at IVS2 705 locus (AID 930; active = well fitted curve in the direction sought with a large enough effect; an effect the other way counts as inactive or inconclusive;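 note: HeLa cells stably expressing the EGFP-705 splicing reporter; GFP fluorescence per well restored by corrected splicing of the IVS2-705 intron in EGFP; % of control where 0% means no effect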). The conditions noted are these: HeLa EGFP-705 splicing reporter, GFP fluorescence, 48 h; series mostly up to 38.3 µM. An outline of the steps: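 HeLa EGFP-705 reporter; 500 cells/well, o/n 37C 5% CO2; cpd 2 d; 488 ex/500-520 em laser scan; total peak GFP intensity/well. Ref: 500 nM […] antisense PNA.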

In test [15] the target is Ubiquitin carboxyl-terminal hydrolase 1 (Homo sapiens) (UniProt O94782). The experiment in a line: Inhibitors of USP1/UAF1: Pilot qHTS (AID 504865; active = well fitted curve in the direction sought with a large enough effect; an effect the other way counts as inactive or inconclusive;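 note: rhodamine fluorescence freed from ubiquitin-rhodamine substrate followed over time; top concentration of the series differs between compounds; % is set by controls: 0 for no effect and ±100 for the full control effect; nearly all actives have a fitted effect of over 35% in size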). The conditions noted are these: purified USP1/UAF1, Ub-rhodamine cleavage fluorescence; series mostly up to 54.9 µM. The gist of the method: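 USP1/UAF1 complex at 1 nM preincubated 15 min at room temperature with compound, then Ub-Rho substrate added at 150 nM final. Fluorescence (480/540 nm) read kinetically in 50 mM HEPES pH 7.8, 0.5 mM EDTA, 1 mM TCEP, 0.1 mg/ml BSA, 0.01% Tween-20.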

Values without a mark were called inactive. Inconclusive results are not listed. Activity calls are given as the source filed them. Unless noted, calls come from the whole dose curve; as a rule, active = well fitted curve in either direction with a large enough effect (not every such curve was filed as active); inconclusive = small, poorly fitted or top-dose-only effect, or another doubt; inactive = flat fitted curve, though single readings scatter.

Lysosomal acid glucosylceramidase (Homo sapiens), sequence (P04062 whole entry, looked up): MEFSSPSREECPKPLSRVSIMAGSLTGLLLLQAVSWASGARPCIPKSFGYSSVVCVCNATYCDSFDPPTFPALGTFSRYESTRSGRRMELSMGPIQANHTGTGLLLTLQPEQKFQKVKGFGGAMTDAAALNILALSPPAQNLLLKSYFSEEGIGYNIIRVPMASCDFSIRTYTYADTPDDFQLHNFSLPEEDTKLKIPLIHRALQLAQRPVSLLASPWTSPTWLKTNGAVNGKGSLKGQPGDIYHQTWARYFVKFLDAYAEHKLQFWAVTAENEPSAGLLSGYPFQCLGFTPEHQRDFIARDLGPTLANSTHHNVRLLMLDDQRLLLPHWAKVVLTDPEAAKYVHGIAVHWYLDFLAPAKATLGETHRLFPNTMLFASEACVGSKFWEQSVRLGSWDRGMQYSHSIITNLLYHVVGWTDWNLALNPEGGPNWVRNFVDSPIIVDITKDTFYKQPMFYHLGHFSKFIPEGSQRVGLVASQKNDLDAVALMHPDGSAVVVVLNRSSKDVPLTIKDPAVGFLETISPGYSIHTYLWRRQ
Glucocorticoid receptor (Homo sapiens), sequence (P04150 whole entry, looked up, the tested form may be a part): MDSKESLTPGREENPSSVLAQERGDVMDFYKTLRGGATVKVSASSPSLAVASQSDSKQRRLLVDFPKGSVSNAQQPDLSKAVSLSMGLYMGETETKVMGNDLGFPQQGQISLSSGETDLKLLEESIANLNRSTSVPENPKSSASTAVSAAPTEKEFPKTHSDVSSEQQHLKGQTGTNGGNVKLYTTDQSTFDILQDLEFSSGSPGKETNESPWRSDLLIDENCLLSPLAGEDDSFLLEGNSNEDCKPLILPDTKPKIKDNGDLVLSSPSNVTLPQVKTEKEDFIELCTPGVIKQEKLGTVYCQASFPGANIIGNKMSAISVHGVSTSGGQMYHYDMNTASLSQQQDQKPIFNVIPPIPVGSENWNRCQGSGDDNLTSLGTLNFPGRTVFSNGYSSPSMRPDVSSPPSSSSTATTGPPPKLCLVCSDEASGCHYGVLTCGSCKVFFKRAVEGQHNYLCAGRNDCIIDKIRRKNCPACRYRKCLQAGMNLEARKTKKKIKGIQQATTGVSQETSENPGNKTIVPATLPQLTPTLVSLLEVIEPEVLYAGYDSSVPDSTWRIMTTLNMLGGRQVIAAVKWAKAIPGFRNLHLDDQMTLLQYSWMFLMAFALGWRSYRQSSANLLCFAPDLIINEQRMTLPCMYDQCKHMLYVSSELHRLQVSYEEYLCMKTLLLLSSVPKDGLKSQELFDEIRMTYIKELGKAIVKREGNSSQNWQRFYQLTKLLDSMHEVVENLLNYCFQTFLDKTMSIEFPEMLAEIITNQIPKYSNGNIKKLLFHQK
3',5'-cyclic-AMP phosphodiesterase 4B (Homo sapiens), sequence (Q07343 whole entry, looked up): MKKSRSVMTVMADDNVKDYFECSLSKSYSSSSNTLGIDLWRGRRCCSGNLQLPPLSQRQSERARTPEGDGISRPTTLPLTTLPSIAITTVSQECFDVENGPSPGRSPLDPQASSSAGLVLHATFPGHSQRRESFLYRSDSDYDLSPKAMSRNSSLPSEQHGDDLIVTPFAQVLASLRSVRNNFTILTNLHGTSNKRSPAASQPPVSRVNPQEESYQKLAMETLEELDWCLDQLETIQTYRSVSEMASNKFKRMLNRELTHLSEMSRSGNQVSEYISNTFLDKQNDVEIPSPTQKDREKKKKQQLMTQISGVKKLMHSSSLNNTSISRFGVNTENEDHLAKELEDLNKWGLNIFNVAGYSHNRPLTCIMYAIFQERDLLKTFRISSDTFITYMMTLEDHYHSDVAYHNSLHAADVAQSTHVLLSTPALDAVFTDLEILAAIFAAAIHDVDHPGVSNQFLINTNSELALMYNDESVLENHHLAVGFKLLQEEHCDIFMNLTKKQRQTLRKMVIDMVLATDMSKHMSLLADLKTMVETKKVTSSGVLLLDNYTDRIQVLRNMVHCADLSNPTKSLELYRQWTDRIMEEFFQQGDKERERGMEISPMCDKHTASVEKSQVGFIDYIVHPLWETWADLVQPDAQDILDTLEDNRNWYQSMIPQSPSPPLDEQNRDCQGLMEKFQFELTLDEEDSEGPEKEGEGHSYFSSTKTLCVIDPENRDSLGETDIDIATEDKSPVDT
Cytochrome P450 3A4 (Homo sapiens), sequence (P08684 whole entry, looked up): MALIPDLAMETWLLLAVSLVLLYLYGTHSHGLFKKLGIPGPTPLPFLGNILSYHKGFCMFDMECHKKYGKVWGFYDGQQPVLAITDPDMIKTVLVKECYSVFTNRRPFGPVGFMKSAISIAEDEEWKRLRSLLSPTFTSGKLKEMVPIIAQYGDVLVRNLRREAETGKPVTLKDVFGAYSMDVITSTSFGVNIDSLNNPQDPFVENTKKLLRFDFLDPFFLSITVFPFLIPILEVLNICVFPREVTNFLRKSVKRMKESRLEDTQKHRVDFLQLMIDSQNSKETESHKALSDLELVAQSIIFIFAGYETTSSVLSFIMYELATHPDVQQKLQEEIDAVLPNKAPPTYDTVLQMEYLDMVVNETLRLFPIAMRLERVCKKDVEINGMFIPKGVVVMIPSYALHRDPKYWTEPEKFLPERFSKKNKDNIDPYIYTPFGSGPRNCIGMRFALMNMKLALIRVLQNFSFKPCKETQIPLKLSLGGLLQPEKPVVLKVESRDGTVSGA
Ubiquitin carboxyl-terminal hydrolase 1 (Homo sapiens), sequence (O94782 whole entry, looked up): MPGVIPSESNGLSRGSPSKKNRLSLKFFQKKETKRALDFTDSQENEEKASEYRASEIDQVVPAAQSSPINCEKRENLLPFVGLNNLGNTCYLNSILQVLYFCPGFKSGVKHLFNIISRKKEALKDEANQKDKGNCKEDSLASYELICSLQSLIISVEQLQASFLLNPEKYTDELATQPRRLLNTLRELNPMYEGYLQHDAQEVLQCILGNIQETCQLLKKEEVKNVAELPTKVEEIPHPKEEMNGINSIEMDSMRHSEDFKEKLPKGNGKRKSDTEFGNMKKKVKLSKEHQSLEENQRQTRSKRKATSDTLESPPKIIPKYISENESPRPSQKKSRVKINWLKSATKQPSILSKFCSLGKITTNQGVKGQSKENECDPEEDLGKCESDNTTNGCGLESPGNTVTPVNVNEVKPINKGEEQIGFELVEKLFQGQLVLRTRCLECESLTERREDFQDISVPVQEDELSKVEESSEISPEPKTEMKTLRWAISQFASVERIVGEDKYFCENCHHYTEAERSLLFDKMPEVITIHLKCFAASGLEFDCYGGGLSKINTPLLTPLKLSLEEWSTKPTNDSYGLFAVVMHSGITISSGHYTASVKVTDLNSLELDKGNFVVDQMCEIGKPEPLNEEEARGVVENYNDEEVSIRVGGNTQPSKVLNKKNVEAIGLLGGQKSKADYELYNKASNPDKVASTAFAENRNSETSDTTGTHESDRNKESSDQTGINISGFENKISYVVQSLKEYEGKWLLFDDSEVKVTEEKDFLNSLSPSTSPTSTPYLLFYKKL
Cytochrome P450 2D6 (Homo sapiens), sequence (P10635 whole entry, looked up): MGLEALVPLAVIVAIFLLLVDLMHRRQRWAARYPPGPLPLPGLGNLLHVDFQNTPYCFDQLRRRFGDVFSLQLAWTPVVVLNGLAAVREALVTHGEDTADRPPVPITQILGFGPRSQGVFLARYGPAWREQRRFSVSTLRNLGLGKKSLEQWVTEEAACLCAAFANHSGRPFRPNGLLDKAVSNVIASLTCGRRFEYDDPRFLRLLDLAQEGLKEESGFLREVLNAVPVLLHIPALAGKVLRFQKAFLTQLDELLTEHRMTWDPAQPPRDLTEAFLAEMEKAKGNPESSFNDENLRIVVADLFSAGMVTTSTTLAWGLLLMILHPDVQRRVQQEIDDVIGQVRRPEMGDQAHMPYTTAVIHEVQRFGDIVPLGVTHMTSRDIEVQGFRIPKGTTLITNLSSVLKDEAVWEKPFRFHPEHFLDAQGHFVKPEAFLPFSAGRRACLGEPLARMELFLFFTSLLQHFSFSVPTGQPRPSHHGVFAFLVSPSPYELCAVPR

In the case of `N#Cc1cccc(NC(=O)N2CC[C@@]3(CCCN(C(=O)c4csnn4)C3)C2)c1`, the Potency was greater than 11.4 µM in test [1] and greater than 46 µM in test [4]. Also, the activity change, negative = inhibition was -20.4% in test [2] and 10.2% in test [3]. Also, the Potency entry in test [5] and in [6] was “inactive” throughout. In addition, the result in test [7] was inactive.

In the case of `O=S(=O)(c1ccccc1)N1CCC2(CCCN(C(c3ccccc3)c3ccccc3)C2)CC1`, the Potency in test [1] was greater than 11.4 µM; in test [4], greater than 46 µM; in test [9] it was 2 µM (active); in test [11], 0.501 µM (active). Besides, the activity change, negative = inhibition is -2.18% in test [2] and -9.54% in test [3]. Besides, the activity, negative = inhibition in [8] was -3.12%. Moreover, the Potency result in test [5], in test [6] and in test [10] was “inactive” each time. The result in [7] was inactive.

Consider `O=C(c1ccco1)N1CCC2(CCCN(c3cccc(-c4ccccc4)c3)C2)CC1`, for which the Potency in test [1] is greater than 11.4 µM; in test [4], greater than 46 µM. In test [2], the activity change, negative = inhibition was 12.9%. Moreover, the activity, negative = inhibition in test [8] was -5.55%. The Potency result in test [5] was “inactive”. Also, the outcome in test [7] was inactive.

For the compound `O=C(Nc1cccc(F)c1)N1CCCC2(CCN(C(=O)c3ccco3)CC2)C1`, the Potency was greater than 11.4 µM in test [1] and greater than 46 µM in [4]. In [2], the activity change, negative = inhibition was -8.03%. In test [8], the activity, negative = inhibition was 0.264%. Further, the Potency entry in test [5] was “inactive”. Also, the result in [7] was inactive.

For the compound `O=C(Nc1ccccc1)N1CCCC2(CCN(C(=O)c3cccc(F)c3)CC2)C1`, the results for the Potency in [1] and in test [4] were greater than 11.4 µM and greater than 46 µM, respectively. In addition, the activity change, negative = inhibition in test [2] is -6.89%. In test [8], the activity, negative = inhibition was -6.85%. Also, the Potency entry in [5] was “inactive”. In test [7], the outcome was inactive.

Take `CN(C)Cc1ccccc1-c1cncnc1Nc1ccc(F)cc1`: the Potency in test [1] was greater than 11.4 µM; in test [12] it was greater than 46 µM; in [4], greater than 46 µM. The activity change, negative = inhibition in test [2] is 18.9%. In addition, in test [8], the activity, negative = inhibition is 15.8%. Further, the Potency result in test [5], in test [6], in test [13] and in [15] was “inactive” each time. Besides, the compound was called inactive in test [14] and in [7].

As to `Cc1noc(C)c1C(=O)N1CCC2(CCCN(c3ccccn3)C2)CC1`, the Potency is greater than 11.4 µM in [1] and greater than 46 µM in [4]. For the same compound, the values for the activity change, negative = inhibition in [2] and in test [3] were -4.45% and -10.8%, respectively. The activity, negative = inhibition in test [8] is -8.83%. Moreover, the Potency entry in [5], in [6] and in test [10] was “inactive” each time. Besides, the result in test [7] was inactive.
